Measurements from PubChem BioAssay (EPA / NIEHS).
Records with an inconclusive call do not appear. The source made the active and inactive calls. The calls were made as follows, unless noted: active = hit-call score of the fitted dose curve at least 0.9, where 1 is the maximum; inactive = score below 0.9.

Tests used:
[1] = IUF_NPC1b_proliferation_BrdU_72hr: Leibniz Research Institute for Environmental Medicine (IUF) 72-hour Neural Progenitor Cell Bromodeoxyuridine (BrdU) Proliferation Assay (NPC1b) (AID 2284207)
Outline: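 Neural progenitor spheres of human fetal origin are treated for three days; BrdU added for the last 16 h is quantified by luminescence ELISA, with DMSO as baseline and EGF/FGF omission as positive control.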

[2] = IUF_NPC1a_proliferation_area_72hr: Leibniz Research Institute for Environmental Medicine (IUF) 72-hour Neural Progenitor Cell Proliferation Area Assay (NPC1a) (AID 2284208)
Outline: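 Read-out: increase in sphere area over 72 h by automated phase-contrast imaging, fitted in positive direction versus DMSO baseline. One hNPC sphere (0.25-0.35 mm) per well in EGF/FGF medium; growth-factor withdrawal served as positive control.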

[3] = IUF_NPC1_viability_72hr: Viability Assessment at 72 hours in the Leibniz Research Institute for Environmental Medicine (IUF) Neural Progenitor Cell Proliferation Assay (NPC1) (AID 2284209)
Outline: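 Spheres of primary human neural progenitors were plated singly in proliferation medium and treated for 72 h. Mitochondrial reduction of resazurin was then measured by fluorescence and analysed against DMSO controls.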

[4] = CCTE_Mundy_HCI_Cortical_Synap_Neur_Matur_NeuriteSpotCountPerNeuriteLength: CCTE's Synaptogenesis and Neurite Maturation Assay in rat cortical cells for Neurite Spot Count per Neurite Length, Mundy Lab (AID 2284210)
Outline: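 Neurite-associated synapse density (synaptophysin puncta per unit neurite length) is measured by fluorescence high-content imaging in rat cortical cultures treated from DIV 7 and fixed at DIV 12, with DMSO as negative control.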

[5] = CCTE_Mundy_HCI_Cortical_Synap_Neur_Matur_BPCount: CCTE's Synaptogenesis and Neurite Maturation Assay in rat cortical cells for Branch Point Count, Mundy Lab (AID 2284211)
Outline: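 HCI read-out of branch points from MAP2/synaptophysin/Hoechst immunofluorescence; rat cortical cultures, AraC DIV 5, dosing DIV 7, fixed DIV 12; fit in positive direction vs DMSO baseline.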

[6] = CCTE_Mundy_HCI_Cortical_NOG_NeuriteCount: CCTE's Neurite Outgrowth Assay in rat cortical cells for Neurite Count, Mundy Lab (AID 2284212);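 also: cells fixed about two days after chemical exposure began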
Outline: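 Rat cortical primary cells; compound added 2 h post-plating, 1/10 dilution of working solution. Anti-betaIII-tubulin/AF488 ICC; ArrayScan neurite count vs DMSO.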

[7] = CCTE_Mundy_HCI_Cortical_NOG_NeuriteLength: CCTE's Neurite Outgrowth Assay in rat cortical cells for Neurite Length, Mundy Lab (AID 2284213);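 as to AC50: neurites imaged about 48 to 50 h after chemical exposure began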
Outline: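 First, rat primary cortical cells were plated and, 2 h later, given test chemical as a 1/10 dilution. Finally, βIII-tubulin immunostaining enabled automated imaging of neurite length.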

[8] = CCTE_Mundy_HCI_Cortical_Synap_Neur_Matur_NeuriteLength: CCTE's Synaptogenesis and Neurite Maturation Assay in rat cortical cells for Neurite Length, Mundy Lab (AID 2284214)
Outline: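 Cultures of rat primary cortical cells received chemical at DIV 7 and were fixed at DIV 12, after glial arrest with AraC at DIV 5. Neurite length was measured by automated imaging of MAP2 immunofluorescence.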

[9] = CCTE_Mundy_HCI_Cortical_Synap_Neur_Matur_NeuriteSpotCountPerNeuron: CCTE's Synaptogenesis and Neurite Maturation Assay in rat cortical cells for Neurite Spot Count per Neuron Count, Mundy Lab (AID 2284215)
Outline: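 Rat primary cortical cells received AraC at DIV 5, then chemicals with a media change at DIV 7, and were fixed at DIV 12. Synaptophysin puncta on MAP2-stained neurites per neuron were counted by high-content imaging, fitted relative to DMSO.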

[10] = CCTE_Mundy_HCI_Cortical_Synap_Neur_Matur_SynapseCount: CCTE's Synaptogenesis and Neurite Maturation Assay in rat cortical cells for Synapse Count, Mundy Lab (AID 2284218)
Outline: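 Cells were plated, allowed 2 hr to attach, treated with AraC at DIV 5, then exposed to chemicals from DIV 7 until DIV 12. After fixation and MAP2/synaptophysin immunolabelling, synapses per neuron were quantified by automated imaging against DMSO.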

[11] = CCTE_Mundy_HCI_Cortical_Synap_Neur_Matur_NeuriteCount: CCTE's Synaptogenesis and Neurite Maturation Assay in rat cortical cells for Neurite Count, Mundy Lab (AID 2284222)
Outline: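 Rat cortical neurons, 96-well; AraC DIV 5; chemical + media change DIV 7; end DIV 12. Fix PFA/Hoechst, anti-MAP2 + anti-synaptophysin IF. HCI neurite count vs DMSO baseline.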

[12] = CCTE_Mundy_HCI_Cortical_Synap_Neur_Matur_CellBodySpotCount: CCTE's Synaptogenesis and Neurite Maturation Assay in rat cortical cells for Cell Body Spot Count, Mundy Lab (AID 2284223)
Outline: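 Rat primary cortical cultures received AraC at DIV 5 to arrest glia, were dosed with chemical at DIV 7 with media change, and were fixed at DIV 12 (288.33 h). Synaptophysin puncta on MAP2-positive cell bodies per neuron were counted by high-content imaging versus DMSO.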

[13] = UKN4_HCS_LUHMES_neurite_outgrowth: University of Konstanz (UKN) Leist Lab Neurite Outgrowth Assay in human LUHMES cells (UKN4) (AID 2284206); details: actives raise or lower the signal
Outline: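 Human LUHMES cells were differentiated for two days, replated and treated with chemicals for 24 h. Neurite outgrowth was quantified as calcein-stained neurite area by HCS imaging, fitted bidirectionally relative to DMSO.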

[14] = CCTE_Mundy_HCI_hNP1_Pro_ResponderAvgInten: CCTE's Proliferation Assay in human neuroprogenitor cells, Mundy Lab (AID 2284224; active = hit-call score of the fitted dose curve at least 0.9, where 1 is the maximum;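 also: human neural progenitor cells hNP1 derived from WA09 embryonic stem cells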)
Outline: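 Human neuroprogenitors (hNP1, WA09 lineage) receive test chemical after 40 to 44 hours of attachment. A four-hour BrdU pulse begins twenty hours later, followed by fixation and high content imaging; signal is referenced to DMSO controls.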

[15] = BSK_BT_PBMCCytotoxicity: PBMC Cytotoxicity Assessment in the BioMAP Diversity Plus: BT Assay (AID 2284225); details: primary human B cells with PBMC;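 also: PBMC viability measured by Alamar Blue dye reduction fluorescence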
Outline: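 Viability by Alamar Blue reduction (6 h, ex/em 546/580 nm) after 90 h culture of SEB/TSST-1-activated PBMC (20 ng/mL each) given compound 1 h before activation. DMSO served as baseline for curve fitting.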

[16] = read-out: Secreted IgG (sIgG), gene 3500; test: BSK_BT_sIgG: BioMAP Diversity Plus: BT Assay for Secreted IgG (sIgG) Biomarker Activity (AID 2284226); details: primary human B cells with PBMC
Outline: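 Cells (B cells with peripheral blood mononuclear cells) are dosed, cultured 24 h, then supernatant IgG is measured by ELISA. DMSO serves as negative control; curves are fitted for signal increase.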

[17] = BSK_BT_Bcell_Proliferation: Viability Assessment in the BioMAP Diversity Plus: BT Assay for B cell Proliferation (AID 2284227); details: primary human B cells with PBMC
Outline: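 Human B cell/PBMC co-culture; test chemical added; 72 h; TCA fix (10%), 0.1% SRB stain, A560 for total protein as a proliferation read-out; positive-direction fit vs DMSO baseline.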

Measured: AC50

CC(C)[C@@H](Nc1ccc(C(F)(F)F)cc1Cl)C(=O)OC(C#N)c1cccc(Oc2ccccc2)c1 (stereo partly specified)
active: [9] 4.59 µM
not listed: [13] | [14] | [15] | [16] | [17]
inactive: all other assays above

Cc1cc(C(F)(C(F)(F)F)C(F)(F)F)ccc1NC(=O)c1cccc(I)c1C(=O)NC(C)(C)CS(C)(=O)=O
active: [13] 0.264 µM
not listed: [15] | [16] | [17]
inactive: all other assays above

CCOCn1c(-c2ccc(Cl)cc2)c(C#N)c(Br)c1C(F)(F)F
inactive: [1]
active: [2] 26.3 µM | [3] 26.8 µM | [4] 22.7 µM | [5] 13.1 µM | [6] 23.2 µM | [7] 22.4 µM | [8] 15.5 µM | [9] 13.5 µM | [10] 13.5 µM | [11] 16.4 µM | [12] 18.9 µM | [14] 9.2 µM

NC(=O)CCl
inactive: [15] | [16] | [17]

COCC(=O)N(c1c(C)cccc1C)[C@H](C)C(=O)OC
inactive: [15] | [16] | [17]

O=[N+]([O-])c1cccc2ccccc12
inactive: [15] | [16] | [17]

CC(C)(C)c1cc([N+](=O)[O-])cc(C(C)(C)C)c1O
active: [15] 26.2 µM | [16] 2.8 µM | [17] 13.3 µM

O=C(O)COc1cc(Cl)c(Cl)cc1Cl
inactive: [15] | [16] | [17]

Cc1cc(Cl)ccc1N
inactive: [15] | [16] | [17]

CCOP(=O)(OCC)SCCSCC
inactive: [15] | [16] | [17]

CC(C)=CC1C(C(=O)OCc2cccc(Oc3ccccc3)c2)C1(C)C (stereo unspecified)
inactive: [15]
active: [16] 13.8 µM | [17] 31.4 µM

CC(C=O)Cc1ccc2c(c1)OCO2 (stereo unspecified)
inactive: [15] | [16] | [17]

CCN(CC)C(=O)C(Cl)=C(C)OP(=O)(OC)OC
inactive: [15] | [16] | [17]

CC(C)N(C(=O)CCl)c1ccccc1
active: [15] 20 µM | [16] 7.82 µM | [17] 9.93 µM

Oc1cccc(-c2ccccc2)c1
inactive: [15] | [16] | [17]

C#CCOC(=O)/C=C(C)/C=C/CC(C)CCCC(C)C (stereo unspecified)
inactive: [15] | [17]
active: [16] 20 µM

Cc1c([N+](=O)[O-])c(C)c([N+](=O)[O-])c(C(C)(C)C)c1[N+](=O)[O-]
inactive: [15] | [16] | [17]

CCOP(=O)(OCC)OC(=CCl)c1ccc(Cl)cc1Cl
active: [16] 20 µM
inactive: [15] | [17]

O=[N+]([O-])c1ccc(Nc2ccccc2)cc1
inactive: [15] | [17]
active: [16] 12.9 µM

O=S(=O)(C(Cl)(Cl)Cl)C(Cl)(Cl)Cl
active: [15] 3.65 µM | [16] 2.2 µM | [17] 2.48 µM

Oc1c(Br)cc(Br)cc1Br
inactive: [15] | [16] | [17]

Nc1c(Oc2ccccc2)cc(O)c2c1C(=O)c1ccccc1C2=O
inactive: [15] | [16] | [17]

OC(Cc1ccccc1Cl)(Cn1cncn1)C1(Cl)CC1 (stereo unspecified)
active: [16] 20 µM
inactive: [15] | [17]

c1ccc2sc(SNC3CCCCC3)nc2c1
active: [15] 30.8 µM | [16] 32 µM | [17] 29.3 µM

CCOC(=O)CCN(SN(C)C(=O)Oc1cccc2c1OC(C)(C)C2)C(C)C
active: [15] 25.9 µM | [16] 27.5 µM | [17] 28.9 µM

c1ccc(-c2cccc(-c3ccccc3)c2)cc1
active: [15] 32.8 µM | [16] 15.7 µM | [17] 33.3 µM

O=S(=O)(c1ccc(Cl)cc1)c1cc(Cl)c(Cl)cc1Cl
active: [16] 20 µM | [17] 30.1 µM
inactive: [15]

[Cl][Sn]([c]1ccccc1)([c]1ccccc1)[c]1ccccc1
active: [15] 0.617 µM | [16] 0.313 µM | [17] 0.423 µM

Cc1cc(Cl)ccc1OC(C)C(=O)O (stereo unspecified)
inactive: [15] | [16] | [17]

N#CCCC(Br)(C#N)CBr (stereo unspecified)
active: [15] 9.18 µM | [16] 7.61 µM | [17] 6.35 µM

O=C(CCl)NCO
inactive: [15] | [16] | [17]

Cc1ccc2nc3sc(=O)sc3nc2c1
inactive: [15]
active: [16] 5 µM | [17] 5 µM

C=CC(Cl)CCl (stereo unspecified)
inactive: [15] | [16] | [17]

CCCCCCCCCCCCN(C)C
inactive: [15] | [16] | [17]

CCOC(=O)CC(=O)CCl
active: [15] 19 µM | [16] 4.86 µM | [17] 16.9 µM

Oc1ccc(Cc2ccc(O)cc2)cc1
inactive: [15] | [16] | [17]

CCC(C)(C#N)N=NC(C)(C#N)CC (stereo unspecified)
inactive: [15] | [16] | [17]
